Results filed as inconclusive are left out. The source made the active and inactive calls. Rule for the calls: active = hit-call score of the fitted dose curve at least 0.9, where 1 is the maximum; inconclusive = response in the unintended direction; inactive = score below 0.9.
What was measured:
[1] = molecular target: Cellular tumor antigen p53 (Homo sapiens) (UniProt P04637); assay: TOX21_p53_BLA_p2_ratio: Tox21 HCT-116 p53 Agonism Beta-lactamase Assay, Ratio, Phase 2 (AID 2283592)
Outline: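 Cleaved-to-uncleaved substrate ratio (460 vs 530 nm) measured in HCT116 cells with an inducible beta-lactamase reporter linked to p53 activity. Compounds incubated 16 h at 37C before 2 h room-temperature CCF4-AM loading.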

[2] = TOX21_p53_BLA_p3_viability: Viability Assessment in the Tox21 HCT-116 p53 Agonism Beta-lactamase Assay, Phase 3 (AID 2283593);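 note: cells exposed to compound for 16 h before reading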
Outline: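 HCT116 cells, 4000/well, dosed 5 h after plating by pin transfer (217-fold dilution from DMSO stock) and incubated 16 h at 37C, 5% CO2. Viability read as ATP luminescence with CellTiter-Glo after 30 min at room temperature.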

[3] = molecular target: Cellular tumor antigen p53 (Homo sapiens) (UniProt P04637); assay: TOX21_p53_BLA_p3_ratio: Tox21 HCT-116 p53 Agonism Beta-lactamase Assay, Ratio, Phase 3 (AID 2283596)
Outline: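 Cells were seeded at 4000/well, rested 5 h at 37C, then dosed with DMSO compound solutions (217-fold dilution) for 16 h. CCF4-AM substrate was loaded for 2 h at room temperature, and the 460/530 nm emission ratio was fitted for gain of signal versus DMSO.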

[4] = TOX21_p53_BLA_p5_viability: Viability Assessment in the Tox21 HCT-116 p53 Agonism Beta-lactamase Assay, Phase 5 (AID 2283600)
Outline: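 Viability is taken from cellular ATP content, measured by luciferase luminescence in the same wells after the beta-lactamase ratio read. Cells are seeded at 4000 per well and exposed to DMSO-dissolved compounds, diluted 217-fold, for 16 h.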

[5] = molecular target: Cellular tumor antigen p53 (Homo sapiens) (UniProt P04637); assay: TOX21_p53_BLA_p4_ratio: Tox21 HCT-116 p53 Agonism Beta-lactamase Assay, Ratio, Phase 4 (AID 2283601)
Outline: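 HCT-116 p53 beta-lactamase reporter cells (4000/well) preincubated 5 h, then compound (217-fold dilution of DMSO stock) for 16 h at 37C. CCF4-AM substrate added 2 h at room temperature; 460/530 nm emission ratio fitted upward versus DMSO.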

[6] = molecular target: Cellular tumor antigen p53 (Homo sapiens) (UniProt P04637); assay: TOX21_p53_BLA_p5_ratio: Tox21 HCT-116 p53 Agonism Beta-lactamase Assay, Ratio, Phase 5 (AID 2283599)
Outline: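 HCT-116 p53-bla cells (4000/well) plated 5 h, dosed with compound (217-fold DMSO dilution) for 16 h at 37 C; CCF4-AM substrate 2 h at room temperature. Activity is the 460/530 nm emission ratio (405 nm excitation), fitted in gain-of-signal direction versus DMSO.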

[7] = TOX21_p53_BLA_p4_viability: Viability Assessment in the Tox21 HCT-116 p53 Agonism Beta-lactamase Assay, Phase 4 (AID 2283597);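 note: hits lower the luminescence signal meaning cytotoxicity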
Outline: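 Viability is taken as cellular ATP: after 16 h compound exposure of HCT116 cells and a 2 h room-temperature CCF4-AM substrate step, CellTiter-Glo reagent is added and luminescence is measured 30 min later.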

Measured: outcome

Cellular tumor antigen p53 (Homo sapiens), sequence (P04637 whole entry, looked up): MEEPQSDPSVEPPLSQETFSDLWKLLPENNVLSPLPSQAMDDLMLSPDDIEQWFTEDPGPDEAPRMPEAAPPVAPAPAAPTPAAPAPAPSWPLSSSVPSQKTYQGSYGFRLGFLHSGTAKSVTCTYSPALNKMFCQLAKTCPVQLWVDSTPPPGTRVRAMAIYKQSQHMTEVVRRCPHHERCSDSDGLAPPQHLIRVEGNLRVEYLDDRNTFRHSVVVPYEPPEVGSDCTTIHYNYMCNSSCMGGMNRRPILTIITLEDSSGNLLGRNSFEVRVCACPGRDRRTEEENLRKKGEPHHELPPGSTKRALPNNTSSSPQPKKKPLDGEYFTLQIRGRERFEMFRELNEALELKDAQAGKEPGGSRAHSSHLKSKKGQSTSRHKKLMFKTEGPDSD

COC(=O)CCC(=O)CN
inactive: [1] | [2] | [3] | [4]

N#CC1(O)CCCCC1
inactive: [1] | [2] | [3] | [5]

CC[C@@H](C)[C@H](N)C(=O)O
inactive: [1] | [2] | [3] | [5]

CCCCCCCCCCCCCCCCCCO
not listed: [4] | [7]
inactive: all other assays above

CCCCC(C)(O)C/C=C/[C@H]1[C@H](O)CC(=O)[C@@H]1CCCCCCC(=O)OC (stereo partly specified)
not listed: [4] | [7]
inactive: all other assays above

CC(C)NCC(O)COc1cccc2[nH]ccc12 (stereo unspecified)
not listed: [4] | [7]
inactive: all other assays above

COC(c1ccccc1)(c1ccccc1)[C@H](Oc1nc(C)cc(C)n1)C(=O)O
not listed: [6] | [7]
inactive: all other assays above

C=CCn1c(=O)n([C@@H]2O[C@H](CO)[C@@H](O)[C@H]2O)c2nc(N)[nH]c(=O)c21
inactive: [1] | [2] | [3] | [5]

CN(C(=O)c1c(O)c2ccccc2n(C)c1=O)c1ccccc1
not listed: [3]
inactive: all other assays above

CCCCCCCCCCCCCCCCN
not listed: [3]
inactive: all other assays above

CCOC(=O)C(C)C(C)=O (stereo unspecified)
not listed: [3]
inactive: all other assays above

CC1CS(=O)(=O)CCN1N=Cc1ccc([N+](=O)[O-])o1 (stereo unspecified)
not listed: [3] | [5]
inactive: all other assays above

C=CC1CC2C=CC1C2 (stereo unspecified)
not listed: [3]
inactive: all other assays above

O=C(Cl)c1ccc(F)c(Cl)c1
inactive: [1] | [2] | [7]

OC(CCN1CCCCC1)(c1ccccc1)c1ccccc1
not listed: [3]
inactive: all other assays above

Cc1ccc(O)c([N+](=O)[O-])c1
inactive: [1] | [2] | [7]

COC(=O)CCCCCCCC(=O)OC
not listed: [3] | [5]
inactive: all other assays above

CCS(=O)(=O)CCn1c([N+](=O)[O-])cnc1C
inactive: [1] | [2] | [3] | [5]

CN(C)C(=O)CNC(=O)Cc1ccccc1
not listed: [3] | [4]
inactive: all other assays above

CC(C)CCCC(C)N (stereo unspecified)
not listed: [3]
inactive: all other assays above

Oc1ccc(Cl)c2c1CCC2
not listed: [3]
inactive: all other assays above

CCNC(=O)C(C)OC(=O)Nc1ccccc1 (stereo unspecified)
inactive: [1] | [2] | [7]

COc1ccc(S(=O)(=O)N2c3ccc(Cl)cc3[C@@](O)(c3ccccc3Cl)[C@H]2C(=O)N2CCC[C@@H]2C(N)=O)cc1OC
inactive: [1] | [2] | [7] | [6]

C=C(C)CC(C)(C)C
not listed: [3]
inactive: all other assays above

CC(=O)OC(C(=O)c1ccccc1)c1ccccc1 (stereo unspecified)
not listed: [3] | [4]
inactive: all other assays above

CC=C(C)C(=O)OCCC(C)CCC=C(C)C (stereo unspecified)
inactive: [1] | [2] | [7]

C[C@H](CCCC(C)(C)O)[C@H]1CC[C@H]2[C@@H]3CC=C4C[C@@H](O)CC[C@]4(C)[C@H]3CC[C@]12C
inactive: [1] | [2] | [3] | [5]

COC[C@H](c1ccc(C(F)(F)F)cc1)N1CCN(C2(C)CCN(C(=O)c3c(C)ncnc3C)CC2)C[C@H]1C
not listed: [3]
inactive: all other assays above

CCCCCCCCCCCCCCC(=O)NC(CO)CCCCCCCCCCCCCC (stereo unspecified)
inactive: [1] | [2] | [7] | [6]

O=C(CCCCCCCCCCCCC1CCCC1)Nc1ccc(S(=O)(=O)c2ccc(NC(=O)CCCCCCCCCCCCC3CCCC3)cc2)cc1
not listed: [3] | [4]
inactive: all other assays above

ICCc1ccccc1
not listed: [3] | [4]
inactive: all other assays above

CN(Cc1ccccc1)Cc1ccccc1
not listed: [3] | [4]
inactive: all other assays above

CN(C(=O)C(Cl)Cl)c1ccc(OC(=O)c2ccco2)cc1
inactive: [1] | [2] | [7]

Cc1ccc2nc(-c3ccc(N)cc3)sc2c1S(=O)(=O)O
not listed: [3] | [4]
inactive: all other assays above

— PubChem BioAssay (EPA / NIEHS)
